PubChem BioAssay (EPA / NIEHS)
Results filed as inconclusive are left out. The source made the active and inactive calls. How the source made its calls, unless noted: active means hit-call score of the fitted dose curve at least 0.9, where 1 is the maximum; inactive means score below 0.9.

Columns and labels:
[1] = read-out: Monokine induced gamma interferon (MIG), CXCL9 (gene 4283); assay: BSK_3C_MIG: BioMAP Diversity Plus: 3C Assay for Monokine induced gamma interferon (MIG) Biomarker Activity (AID 2283021); conditions: primary human endothelial cells (HUVEC); actives raise or lower the signal;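 on AC50: MIG protein level measured by immunoassay in the treated endothelial cultures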
Summary of the method: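 HUVEC, 3C system; 24 h chemical exposure; MIG by ELISA; bidirectional fit vs DMSO baseline.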

[2] = BSK_3C_SRB: Viability Assessment in the BioMAP Diversity Plus: 3C Assay (AID 2283023); conditions: primary human endothelial cells (HUVEC);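 further: fitted both ways against DMSO so a hit may be signal rise or drop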
Summary of the method: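 Human umbilical vein endothelial cells in the 3C system, treated 24 h. Total protein measured by 0.1% sulforhodamine B staining after 10% TCA fixation, read at 560 nm; bidirectional fit versus DMSO.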

[3] = read-out: Matrix Metallopeptidase 1 (MMP1), MMP1 (gene 4312); assay: BSK_BE3C_MMP1: BioMAP Diversity Plus: BE3C Assay for Matrix Metallopeptidase 1 (MMP1) Biomarker Activity (AID 2283024); conditions: primary human bronchial epithelial cells; actives raise or lower the signal
Summary of the method: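 ELISA read-out of MMP1 in human lung bronchial epithelial primary cultures, 24 h post-dose; bidirectional curve fit vs DMSO baseline, gain or loss of signal scored.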

[4] = BSK_3C_Vis: BioMAP Diversity Plus: 3C Assay for Morphology Visualization (AID 2283025); conditions: primary human endothelial cells (HUVEC);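 further: fitted both ways so gain or loss versus DMSO counts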;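 on AC50: light microscopy image of cell morphology used as background control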
Summary of the method: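 HUVEC, 3C system; light microscopy of morphology at 24 h post-dose. Bidirectional fit vs DMSO baseline. Secondary readout, background-control function.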

[5] = read-out: Pselectin, SELP (gene 6403); assay: BSK_4H_Pselectin: BioMAP Diversity Plus: 4H Assay for Pselectin Biomarker Activity (AID 2283026); conditions: primary human endothelial cells (HUVEC); actives raise or lower the signal
Summary of the method: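 HUVEC, 24 h chemical exposure; P-selectin read by ELISA. Bidirectional curve fit vs DMSO baseline; gain or loss of signal scored.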

[6] = BSK_4H_SRB: Viability Assessment in the BioMAP Diversity Plus: 4H Assay (AID 2283027); conditions: primary human endothelial cells (HUVEC);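 further: cells exposed to compound for 24 h before staining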;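 on AC50: curves fitted both ways versus DMSO so AC50 may be loss or gain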
Summary of the method: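 Cytotoxicity read-out in primary human endothelial cells: after 24 h compound exposure, cells were TCA-fixed (10%), stained with 0.1% SRB and absorbance taken at 560 nm. Values fitted in both directions relative to DMSO.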

[7] = BSK_BE3C_SRB: Viability Assessment in the BioMAP Diversity Plus: BE3C Assay (AID 2283028); conditions: primary human bronchial epithelial cells
Summary of the method: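 Human bronchial epithelial primary cells in confluent culture, 24 h after chemical dosing; total protein by 0.1% SRB staining after 10% TCA fixation, read at 560 nm. Bidirectional fitting versus DMSO baseline.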

[8] = read-out: Thrombomodulin, THBD (gene 7056); assay: BSK_3C_Thrombomodulin: BioMAP Diversity Plus: 3C Assay for Thrombomodulin Biomarker Activity (AID 2283029); conditions: primary human endothelial cells (HUVEC); actives raise or lower the signal
Summary of the method: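 HUVEC, 3C conditions; compound 24 h; thrombomodulin by ELISA; bidirectional curve fit vs DMSO baseline; parallel SRB total-protein staining for cytotoxicity.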

[9] = read-out: Urokinase-type plasminogen activator receptor (uPAR), PLAUR (gene 5329); assay: BSK_4H_uPAR: BioMAP Diversity Plus: 4H Assay for Urokinase-type plasminogen activator receptor (uPAR) Biomarker Activity (AID 2283030); conditions: primary human endothelial cells (HUVEC); actives raise or lower the signal
Summary of the method: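 Human umbilical vein endothelial cells in the 4H system, 24 h after chemical dosing. Cell-surface uPAR measured by ELISA, fitted in both directions versus DMSO; cytotoxicity checked by SRB total protein in parallel cultures.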

[10] = read-out: Vascular endothelial growth factor receptor 2 (Homo sapiens) (UniProt P35968); assay: BSK_4H_VEGFRII: BioMAP Diversity Plus: 4H Assay for Vascular endothelial growth factor receptor 2 (VEGFR2) Biomarker Activity (AID 2283031); conditions: primary human endothelial cells (HUVEC); actives raise or lower the signal;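 on AC50: cell-surface VEGFR2 protein level quantified by ELISA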
Summary of the method: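 Primary human umbilical vein endothelial cells (4H system), 24 h exposure; cell-surface VEGFR2 measured by ELISA. Bidirectional fitting versus DMSO; cytotoxicity checked in parallel by SRB total-protein staining.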

[11] = read-out: Human Leukocyte Antigen - DR isotype (HLADR), HLA-DRA (gene 3122); assay: BSK_BE3C_HLADR: BioMAP Diversity Plus: BE3C Assay for Human Leukocyte Antigen - DR isotype (HLADR) Biomarker Activity (AID 2283032); conditions: primary human bronchial epithelial cells; actives raise or lower the signal
Summary of the method: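 Primary human bronchial epithelial cells (BE3C); 24 h chemical exposure; HLA-DR by ELISA; bidirectional curve fit vs DMSO baseline.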

[12] = read-out: Vascular cell adhesion molecule 1 (VCAM1), VCAM1 (gene 7412); assay: BSK_4H_VCAM1: BioMAP Diversity Plus: 4H Assay for Vascular cell adhesion molecule 1 (VCAM1) Biomarker Activity (AID 2283033); conditions: primary human endothelial cells (HUVEC); actives raise or lower the signal
Summary of the method: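 HUVEC, 24 h post-dose; VCAM-1 by ELISA. Bidirectional curve fit vs DMSO baseline. Parallel SRB total-protein stain (0.1% SRB after 10% TCA fixation, 560 nm) for cytotoxicity.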

[13] = read-out: Interferon-gamma inducible Protein 10 (IP10), CXCL10 (gene 3627); assay: BSK_BE3C_IP10: BioMAP Diversity Plus: BE3C Assay for Interferon-gamma inducible Protein 10 (IP10) Biomarker Activity (AID 2283034); conditions: primary human bronchial epithelial cells; actives raise or lower the signal
Summary of the method: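 ELISA readout of IP-10 in BE3C system: primary human bronchial epithelial cells, 24 h post-dosing; bidirectional curve fit vs DMSO baseline.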

[14] = read-out: Monokine induced gamma interferon (MIG), CXCL9 (gene 4283); assay: BSK_BE3C_MIG: BioMAP Diversity Plus: BE3C Assay for Monokine induced gamma interferon (MIG) Biomarker Activity (AID 2283035); conditions: primary human bronchial epithelial cells; actives raise or lower the signal
Summary of the method: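 ELISA quantified MIG after 24 h exposure of primary bronchial epithelial cultures, analysed in both directions relative to DMSO. Cytotoxicity tracked in parallel cultures by sulforhodamine B staining.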

[15] = read-out: Transforming growth factor beta 1 (TGFb1), TGFB1 (gene 7040); assay: BSK_BE3C_TGFb1: BioMAP Diversity Plus: BE3C Assay for Transforming growth factor beta 1 (TGFb1) Biomarker Activity (AID 2283036;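 further: TGF-b1 protein level measured by ELISA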); conditions: primary human bronchial epithelial cells; actives raise or lower the signal
Summary of the method: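 Read-out: ELISA for TGF-b1 in primary human bronchial epithelial cultures, 24 h post-dose. Bidirectional curve fitting vs DMSO control; gain or loss of signal both scored.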

[16] = read-out: Plasminogen activator inhibitor-1 (PAI1), SERPINE1 (gene 5054); assay: BSK_BE3C_PAI1: BioMAP Diversity Plus: BE3C Assay for Plasminogen activator inhibitor-1 (PAI1) Biomarker Activity (AID 2283037); conditions: primary human bronchial epithelial cells; actives raise or lower the signal
Summary of the method: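 ELISA read-out of PAI-1 from human bronchial epithelial primary cells, 24 h post-dosing; bidirectional curve fit vs DMSO baseline, gain or loss of signal scored.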

[17] = read-out: urokinase plasminogen activator (uPA), PLAU (gene 5328); assay: BSK_BE3C_uPA: BioMAP Diversity Plus: BE3C Assay for urokinase plasminogen activator (uPA) Biomarker Activity (AID 2283038); conditions: primary human bronchial epithelial cells; actives raise or lower the signal;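 further: uPA protein level quantified by ELISA in cell cultures; uPA read one day after compound addition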
Summary of the method: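 Primary human bronchial epithelial cells, uPA measured by ELISA 24 h after dosing. Bidirectional change relative to DMSO; cytotoxicity checked in parallel cultures by sulforhodamine B total-protein staining.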

[18] = read-out: Urokinase-type plasminogen activator receptor (uPAR), PLAUR (gene 5329); assay: BSK_BE3C_uPAR: BioMAP Diversity Plus: BE3C Assay for Urokinase-type plasminogen activator receptor (uPAR) Biomarker Activity (AID 2283039); conditions: primary human bronchial epithelial cells; actives raise or lower the signal;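 further: cells exposed to compound for one day before measurement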
Summary of the method: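 ELISA readout of uPAR on human lung primary bronchial epithelial cells, 24 h post-dosing. Bidirectional curve fit relative to DMSO vehicle baseline; gain or loss of signal both scored.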

[19] = read-out: Interleukin-6 (IL6), IL6 (gene 3569); assay: BSK_CASM3C_IL6: BioMAP Diversity Plus: CASM3C Assay for Interleukin-6 (IL6) Biomarker Activity for (AID 2283040); conditions: primary human coronary artery smooth muscle cells; actives raise or lower the signal
[20] = target: human Vitamin D Receptor (VDR), VDR (gene 7421) (UniProt P11473); assay: ATG_VDR_TRANS: Attagene TRANS-FACTORIAL HepG2 Assay for human Vitamin D Receptor (VDR) (AID 2283022; active means hit-call score of the fitted dose curve at least 0.9, where 1 is the maximum)
human Vitamin D Receptor (VDR), VDR (gene 7421), sequence (P11473 whole entry, looked up, the tested form may be a part): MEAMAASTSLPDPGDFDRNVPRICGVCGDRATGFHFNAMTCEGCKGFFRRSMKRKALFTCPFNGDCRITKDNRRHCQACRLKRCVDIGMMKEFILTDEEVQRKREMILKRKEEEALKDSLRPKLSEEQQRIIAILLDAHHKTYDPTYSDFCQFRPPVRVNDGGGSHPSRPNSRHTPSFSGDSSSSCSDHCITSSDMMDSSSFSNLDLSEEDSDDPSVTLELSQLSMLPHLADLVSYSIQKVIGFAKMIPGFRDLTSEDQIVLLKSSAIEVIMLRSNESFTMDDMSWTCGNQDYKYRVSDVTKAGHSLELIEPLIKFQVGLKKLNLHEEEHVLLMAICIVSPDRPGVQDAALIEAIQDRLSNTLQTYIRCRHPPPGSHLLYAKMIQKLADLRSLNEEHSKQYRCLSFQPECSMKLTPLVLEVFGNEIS
Summary of the method: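 HepG2 cells were transiently transfected with GAL4-UAS reporter units and a chimeric VDR-Gal4 construct, then dosed for 24 hours. Reporter mRNA was quantified by RT-PCR, fluorescent labeling, HpaI digestion and capillary electrophoresis; gain of signal analysed vs DMSO.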

Measured: AC50

CCN(CC)N=O
not listed: [20]
inactive: all other assays above

O=[N+]([O-])c1ccc(Oc2ccc(Cl)cc2Cl)cc1
active: [2] 31.2 µM | [4] 39 µM | [11] 20 µM
not listed: [15]
inactive: all other assays above

Clc1ccc(C(c2ccc(Cl)cc2)C(Cl)Cl)cc1
inactive: [20] | [7] | [8] | [14] | [17] | [18] | [19]
active: [1] 35.2 µM | [2] 19.3 µM | [3] 13.7 µM | [4] 37.3 µM | [5] 15.1 µM | [6] 29.3 µM | [9] 31.4 µM | [10] 26.1 µM | [11] 30.5 µM | [12] 25 µM | [13] 32.2 µM | [16] 34.4 µM

ClC1=C(Cl)C2(Cl)C3C(Cl)C=CC3C1(Cl)C2(Cl)Cl (stereo unspecified)
active: [1] 35.7 µM | [2] 28.7 µM | [4] 37.3 µM | [5] 28.5 µM | [6] 33.4 µM | [9] 34.7 µM | [10] 20 µM | [11] 26.2 µM | [12] 32.4 µM | [13] 32.3 µM | [14] 31.3 µM | [16] 35 µM | [19] 27.2 µM
inactive: [3] | [7] | [8] | [17] | [18]

c1ccc(C2CO2)cc1 (stereo unspecified)
not listed: [15] | [20]
inactive: all other assays above

CCCCCCCCOC(=O)c1ccc(C(=O)OCCCCCCCC)c(C(=O)OCCCCCCCC)c1
not listed: [20]
inactive: all other assays above

C[C@]12C=CC3=C4CCC(=O)C=C4CC[C@H]3[C@@H]1CC[C@@H]2O
active: [2] 7.77 µM | [3] 10.2 µM | [4] 7.2 µM | [9] 16 µM | [13] 29.2 µM | [19] 13 µM
not listed: [20]
inactive: all other assays above
